The record followed here is ChEMBL document CHEMBL1961873, “Compounds: GSK PKIS; Assays: Nanosyn kinase panel” (2012).

Assay [1] addresses Mitogen-activated protein kinase 3 (Homo sapiens) (UniProt P27361). The conditions noted are these: at 1 µM.
For assay [2], the target named is SRSF protein kinase 3 (Homo sapiens) (UniProt Q9UPE1). The following applies: at 0.1 µM.
For assay [3] the target is unchanged. The conditions noted are these: at 1 µM.
The target of assay [4] is Mitogen-activated protein kinase 14 (Homo sapiens) (UniProt Q16539). The following applies: at 0.1 µM.
Mitogen-activated protein kinase 14 (Homo sapiens), sequence (Q16539 whole entry): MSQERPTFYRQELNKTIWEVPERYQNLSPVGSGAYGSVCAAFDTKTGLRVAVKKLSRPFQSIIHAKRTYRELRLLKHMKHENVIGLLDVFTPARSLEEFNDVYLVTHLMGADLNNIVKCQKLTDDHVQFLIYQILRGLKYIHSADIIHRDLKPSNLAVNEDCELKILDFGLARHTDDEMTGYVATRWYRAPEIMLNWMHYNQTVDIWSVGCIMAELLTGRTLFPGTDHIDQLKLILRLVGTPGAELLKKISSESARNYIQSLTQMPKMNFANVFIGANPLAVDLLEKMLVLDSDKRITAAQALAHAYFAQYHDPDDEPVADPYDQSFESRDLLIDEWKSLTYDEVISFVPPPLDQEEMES
Assay [5] shares this target. The conditions noted are these: at 1 µM.
Assay [6] concerns the target Mitogen-activated protein kinase 11 (Homo sapiens) (UniProt Q15759). The conditions noted are these: at 0.1 µM.
The target is the same in assay [7]. The conditions noted are these: at 1 µM.
Assay [8] addresses T1, Mitogen-activated protein kinase 13 (Homo sapiens) (UniProt O15264).
T1 sequence (whole entry): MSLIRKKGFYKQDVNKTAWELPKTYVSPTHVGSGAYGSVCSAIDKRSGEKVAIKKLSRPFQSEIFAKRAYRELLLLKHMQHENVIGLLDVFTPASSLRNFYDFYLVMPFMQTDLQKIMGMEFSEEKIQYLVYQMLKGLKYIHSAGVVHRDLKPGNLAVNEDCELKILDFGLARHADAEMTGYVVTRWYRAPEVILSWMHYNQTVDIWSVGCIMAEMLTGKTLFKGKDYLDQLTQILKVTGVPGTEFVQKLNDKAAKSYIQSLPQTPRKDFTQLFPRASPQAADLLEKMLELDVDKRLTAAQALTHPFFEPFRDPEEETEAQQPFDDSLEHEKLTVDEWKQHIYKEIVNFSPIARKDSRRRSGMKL
The conditions noted are these: at 0.1 µM.

For assay [9], the target named is T1, Mitogen-activated protein kinase 13 (Homo sapiens). The conditions noted are these: at 1 µM.
The target of assay [10] is T2, Mitogen-activated protein kinase 12 (Homo sapiens) (UniProt P53778).
T2 sequence (whole entry): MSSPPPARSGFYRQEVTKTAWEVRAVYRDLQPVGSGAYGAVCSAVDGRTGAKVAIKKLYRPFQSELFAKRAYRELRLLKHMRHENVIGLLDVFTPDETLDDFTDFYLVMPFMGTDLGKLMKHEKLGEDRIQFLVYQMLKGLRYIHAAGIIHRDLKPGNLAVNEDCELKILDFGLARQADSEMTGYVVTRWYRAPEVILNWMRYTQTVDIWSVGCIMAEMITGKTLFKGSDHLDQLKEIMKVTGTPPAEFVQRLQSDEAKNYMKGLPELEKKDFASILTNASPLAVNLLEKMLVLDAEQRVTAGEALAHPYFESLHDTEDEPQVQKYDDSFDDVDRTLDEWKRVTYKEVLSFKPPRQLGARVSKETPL
The conditions noted are these: at 0.1 µM.

Assay [11] concerns the target T2, Mitogen-activated protein kinase 12 (Homo sapiens). The conditions noted are these: at 1 µM.
For assay [12], the target named is SRSF protein kinase 1 (Homo sapiens) (UniProt Q96SB4). The conditions noted are these: at 0.1 µM.
SRSF protein kinase 1 (Homo sapiens), sequence (Q96SB4 whole entry): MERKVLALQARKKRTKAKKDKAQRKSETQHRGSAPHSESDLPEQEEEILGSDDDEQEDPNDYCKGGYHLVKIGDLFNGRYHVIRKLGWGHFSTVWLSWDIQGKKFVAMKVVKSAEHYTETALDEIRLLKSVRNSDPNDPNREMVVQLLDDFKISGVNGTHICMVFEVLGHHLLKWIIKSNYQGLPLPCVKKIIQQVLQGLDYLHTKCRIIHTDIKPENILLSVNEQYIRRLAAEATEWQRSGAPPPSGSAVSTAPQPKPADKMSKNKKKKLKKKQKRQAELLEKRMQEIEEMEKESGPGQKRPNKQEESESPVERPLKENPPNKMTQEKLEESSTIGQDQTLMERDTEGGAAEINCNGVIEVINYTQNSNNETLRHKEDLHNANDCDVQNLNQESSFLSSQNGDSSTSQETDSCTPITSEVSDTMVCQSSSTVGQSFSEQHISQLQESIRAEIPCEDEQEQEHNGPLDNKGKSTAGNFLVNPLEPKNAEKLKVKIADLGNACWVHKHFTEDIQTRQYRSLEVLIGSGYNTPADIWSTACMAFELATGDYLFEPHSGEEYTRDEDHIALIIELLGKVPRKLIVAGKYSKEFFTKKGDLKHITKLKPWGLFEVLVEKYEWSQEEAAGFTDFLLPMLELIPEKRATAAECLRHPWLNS
For assay [13] the target is unchanged. The following applies: at 1 µM.
Assay [14] concerns the target Phosphatidylinositol 4,5-bisphosphate 3-kinase catalytic subunit alpha isoform (Homo sapiens) (UniProt P42336). The conditions noted are these: at 0.1 µM.
Assay [15] shares this target. The conditions noted are these: at 1 µM.
For assay [16], the target named is T3, Phosphatidylinositol 4,5-bisphosphate 3-kinase catalytic subunit delta isoform (Homo sapiens) (UniProt O00329).
T3 sequence (whole entry): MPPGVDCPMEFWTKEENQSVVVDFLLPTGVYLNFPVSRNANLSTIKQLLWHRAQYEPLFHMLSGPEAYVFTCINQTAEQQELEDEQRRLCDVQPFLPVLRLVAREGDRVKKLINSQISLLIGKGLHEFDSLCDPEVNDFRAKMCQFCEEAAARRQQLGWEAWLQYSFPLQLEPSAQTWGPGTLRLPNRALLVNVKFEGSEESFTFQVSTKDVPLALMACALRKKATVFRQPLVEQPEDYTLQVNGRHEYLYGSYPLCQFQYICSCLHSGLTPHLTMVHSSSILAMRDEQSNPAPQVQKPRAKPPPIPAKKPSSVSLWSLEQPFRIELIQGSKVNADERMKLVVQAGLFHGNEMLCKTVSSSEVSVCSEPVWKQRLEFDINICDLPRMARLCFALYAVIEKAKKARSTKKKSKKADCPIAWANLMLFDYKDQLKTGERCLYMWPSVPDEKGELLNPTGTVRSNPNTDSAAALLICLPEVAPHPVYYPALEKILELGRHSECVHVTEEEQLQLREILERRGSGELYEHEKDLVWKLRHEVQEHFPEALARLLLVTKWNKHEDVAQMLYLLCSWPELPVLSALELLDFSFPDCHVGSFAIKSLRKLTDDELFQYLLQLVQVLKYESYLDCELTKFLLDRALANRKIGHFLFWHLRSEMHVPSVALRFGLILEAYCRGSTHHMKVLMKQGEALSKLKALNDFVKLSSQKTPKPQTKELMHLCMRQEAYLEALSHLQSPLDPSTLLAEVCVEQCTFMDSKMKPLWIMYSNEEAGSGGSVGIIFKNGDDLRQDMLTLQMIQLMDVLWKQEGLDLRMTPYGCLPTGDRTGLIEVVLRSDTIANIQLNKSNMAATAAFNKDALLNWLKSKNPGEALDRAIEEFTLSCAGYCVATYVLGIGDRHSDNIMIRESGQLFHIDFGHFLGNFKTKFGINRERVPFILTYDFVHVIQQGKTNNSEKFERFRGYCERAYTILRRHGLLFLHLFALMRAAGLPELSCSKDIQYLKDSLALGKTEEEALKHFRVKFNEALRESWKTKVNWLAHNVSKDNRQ
The conditions noted are these: at 0.1 µM.

Assay [17] has as its target T3, Phosphatidylinositol 4,5-bisphosphate 3-kinase catalytic subunit delta isoform (Homo sapiens). The following applies: at 1 µM.
Assay [18] concerns the target Phosphatidylinositol 4-kinase beta (Homo sapiens) (UniProt Q9UBF8). The following applies: at 0.1 µM.
Assay [19] has the same target. The conditions noted are these: at 1 µM.
Assay [20] has as its target Sphingosine kinase 1 (Homo sapiens) (UniProt Q9NYA1). The conditions noted are these: at 0.1 µM.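 Also: mean percent inhibition of SPHK1 activity, measured within the GSK PKIS screening panel.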

Phosphatidylinositol 4,5-bisphosphate 3-kinase catalytic subunit alpha isoform (Homo sapiens), sequence (P42336 whole entry, canonical isoform): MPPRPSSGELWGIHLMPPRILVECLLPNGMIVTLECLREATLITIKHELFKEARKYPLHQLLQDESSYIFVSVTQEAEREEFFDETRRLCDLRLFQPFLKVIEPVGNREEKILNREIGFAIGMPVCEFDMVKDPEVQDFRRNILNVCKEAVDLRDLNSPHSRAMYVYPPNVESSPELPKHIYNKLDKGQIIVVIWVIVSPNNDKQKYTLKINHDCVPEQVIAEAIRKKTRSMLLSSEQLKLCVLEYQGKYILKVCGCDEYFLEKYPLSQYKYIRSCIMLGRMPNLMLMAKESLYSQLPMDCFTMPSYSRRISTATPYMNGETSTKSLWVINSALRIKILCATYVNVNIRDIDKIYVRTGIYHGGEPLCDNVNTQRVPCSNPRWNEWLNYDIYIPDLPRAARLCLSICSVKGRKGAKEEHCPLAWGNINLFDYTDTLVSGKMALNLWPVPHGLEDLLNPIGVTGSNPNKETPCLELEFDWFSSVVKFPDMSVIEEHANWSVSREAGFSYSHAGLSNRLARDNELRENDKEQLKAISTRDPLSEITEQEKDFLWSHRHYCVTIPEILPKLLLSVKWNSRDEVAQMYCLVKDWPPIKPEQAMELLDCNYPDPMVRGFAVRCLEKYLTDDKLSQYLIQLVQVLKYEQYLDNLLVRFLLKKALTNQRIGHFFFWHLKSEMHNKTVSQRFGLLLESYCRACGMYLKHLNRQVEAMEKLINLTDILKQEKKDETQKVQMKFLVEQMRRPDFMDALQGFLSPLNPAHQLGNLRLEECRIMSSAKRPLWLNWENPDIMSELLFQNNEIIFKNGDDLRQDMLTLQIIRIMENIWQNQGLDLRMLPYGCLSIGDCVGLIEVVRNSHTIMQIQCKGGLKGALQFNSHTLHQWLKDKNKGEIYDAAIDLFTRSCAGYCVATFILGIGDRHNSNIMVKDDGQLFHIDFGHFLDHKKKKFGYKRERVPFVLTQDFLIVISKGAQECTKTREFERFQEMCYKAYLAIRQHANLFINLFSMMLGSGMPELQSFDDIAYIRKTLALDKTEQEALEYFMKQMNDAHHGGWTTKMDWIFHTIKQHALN
Phosphatidylinositol 4-kinase beta (Homo sapiens), sequence (Q9UBF8 2-816 limits assumed): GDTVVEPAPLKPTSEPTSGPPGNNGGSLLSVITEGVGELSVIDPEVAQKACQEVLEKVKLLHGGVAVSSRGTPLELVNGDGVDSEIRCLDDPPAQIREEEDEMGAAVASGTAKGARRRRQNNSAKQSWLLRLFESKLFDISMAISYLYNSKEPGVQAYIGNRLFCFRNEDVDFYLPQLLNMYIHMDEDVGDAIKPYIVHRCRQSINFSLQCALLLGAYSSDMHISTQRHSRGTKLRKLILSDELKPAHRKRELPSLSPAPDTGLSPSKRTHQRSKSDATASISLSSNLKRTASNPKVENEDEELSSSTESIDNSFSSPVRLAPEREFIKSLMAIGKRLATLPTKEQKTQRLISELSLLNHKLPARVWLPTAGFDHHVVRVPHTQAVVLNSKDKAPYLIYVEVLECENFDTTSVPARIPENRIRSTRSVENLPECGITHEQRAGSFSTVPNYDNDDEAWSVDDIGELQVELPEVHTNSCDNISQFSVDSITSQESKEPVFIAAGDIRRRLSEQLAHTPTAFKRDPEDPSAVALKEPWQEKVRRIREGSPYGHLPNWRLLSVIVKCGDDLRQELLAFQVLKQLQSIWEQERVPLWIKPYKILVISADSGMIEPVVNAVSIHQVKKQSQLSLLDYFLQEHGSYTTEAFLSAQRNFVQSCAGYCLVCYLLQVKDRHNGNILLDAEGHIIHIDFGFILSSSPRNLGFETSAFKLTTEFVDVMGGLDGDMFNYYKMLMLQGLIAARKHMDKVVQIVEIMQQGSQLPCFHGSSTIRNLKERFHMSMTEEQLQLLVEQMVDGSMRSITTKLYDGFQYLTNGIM
Sphingosine kinase 1 (Homo sapiens), sequence (Q9NYA1 whole entry): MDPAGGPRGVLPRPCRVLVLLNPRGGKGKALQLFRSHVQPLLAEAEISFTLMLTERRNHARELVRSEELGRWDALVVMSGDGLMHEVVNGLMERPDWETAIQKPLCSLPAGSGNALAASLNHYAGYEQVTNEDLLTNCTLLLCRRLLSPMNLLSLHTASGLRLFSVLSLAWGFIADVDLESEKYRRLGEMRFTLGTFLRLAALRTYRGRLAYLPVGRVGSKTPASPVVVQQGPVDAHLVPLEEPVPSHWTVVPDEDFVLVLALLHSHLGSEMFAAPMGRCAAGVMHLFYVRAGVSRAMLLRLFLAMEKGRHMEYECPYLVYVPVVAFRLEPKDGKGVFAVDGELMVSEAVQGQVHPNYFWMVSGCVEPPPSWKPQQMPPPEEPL
Mitogen-activated protein kinase 3 (Homo sapiens), sequence (P27361 whole entry): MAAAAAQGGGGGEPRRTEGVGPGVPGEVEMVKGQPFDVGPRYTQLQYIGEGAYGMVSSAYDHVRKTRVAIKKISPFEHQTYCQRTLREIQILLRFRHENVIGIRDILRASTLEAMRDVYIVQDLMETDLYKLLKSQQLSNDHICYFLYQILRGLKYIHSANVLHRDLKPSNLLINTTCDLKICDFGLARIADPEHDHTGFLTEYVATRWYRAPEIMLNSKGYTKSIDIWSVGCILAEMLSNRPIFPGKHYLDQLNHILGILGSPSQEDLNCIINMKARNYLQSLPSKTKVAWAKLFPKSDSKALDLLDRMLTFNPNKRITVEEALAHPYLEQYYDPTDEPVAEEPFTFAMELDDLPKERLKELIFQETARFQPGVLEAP
SRSF protein kinase 3 (Homo sapiens), sequence (Q9UPE1 whole entry): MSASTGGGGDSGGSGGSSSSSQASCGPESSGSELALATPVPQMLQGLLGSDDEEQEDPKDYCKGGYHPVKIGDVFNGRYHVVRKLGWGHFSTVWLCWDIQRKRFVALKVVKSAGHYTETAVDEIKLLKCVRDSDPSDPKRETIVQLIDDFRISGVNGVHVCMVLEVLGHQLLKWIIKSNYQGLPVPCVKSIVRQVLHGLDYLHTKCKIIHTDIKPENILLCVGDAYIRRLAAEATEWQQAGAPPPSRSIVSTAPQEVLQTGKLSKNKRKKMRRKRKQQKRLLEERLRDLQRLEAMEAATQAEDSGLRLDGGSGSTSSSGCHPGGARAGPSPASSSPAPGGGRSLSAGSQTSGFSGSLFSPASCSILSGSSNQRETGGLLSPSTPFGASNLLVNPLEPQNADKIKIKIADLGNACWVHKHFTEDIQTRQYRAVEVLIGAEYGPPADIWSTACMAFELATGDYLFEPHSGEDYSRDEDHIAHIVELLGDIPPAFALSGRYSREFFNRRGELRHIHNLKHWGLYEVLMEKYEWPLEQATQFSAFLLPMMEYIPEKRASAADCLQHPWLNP
Mitogen-activated protein kinase 11 (Homo sapiens), sequence (Q15759 whole entry): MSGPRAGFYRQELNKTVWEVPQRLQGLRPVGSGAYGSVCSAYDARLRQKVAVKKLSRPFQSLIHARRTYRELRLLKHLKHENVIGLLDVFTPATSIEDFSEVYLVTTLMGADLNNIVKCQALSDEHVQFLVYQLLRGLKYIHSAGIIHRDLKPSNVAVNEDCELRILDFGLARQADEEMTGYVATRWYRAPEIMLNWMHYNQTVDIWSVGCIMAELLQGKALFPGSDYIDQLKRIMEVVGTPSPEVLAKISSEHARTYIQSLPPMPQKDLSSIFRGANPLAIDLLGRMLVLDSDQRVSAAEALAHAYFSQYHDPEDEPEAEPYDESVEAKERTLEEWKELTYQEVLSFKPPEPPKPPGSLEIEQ

As to `CCS(=O)(=O)c1ccc(OC)c(Nc2ncc(-c3cccc(F)c3)o2)c1`, the inhibition in assay [1] was 5.09%; in assay [2], -2.3%; in assay [3] it was 0.15%; in assay [4], 13.4%; in [5] it was 14.9%; in assay [6], 4.8%. Also, the inhibition is 7.52% in [7]; 5.58% in assay [8]; 5.36% in assay [9]; 3.31% in assay [10]; 4.78% in assay [11]; -0.63% in assay [12]. Besides, the inhibition stood at 0.45% in [13]; 5.95% in assay [14]; 5.75% in assay [15]; 2.23% in [16]; 4.91% in [17]; 0.49% in [18]. Further, the inhibition in assay [19] is -1.64%; in [20], -1.2%.
Turning to `c1ccc(-c2n[nH]cc2-c2ccnc(-c3ccc(OCCn4ccnc4)cc3)c2)nc1`, the inhibition in assay [1] is 1.75%; in [2], -3.24%; in assay [3] it was -1.72%; in [4], 9.4%; in assay [5] it was 36.8%; in [6], 1.39%. Further, the inhibition in assay [7] was 9.38%; in [8], 0.51%; in [9] it was 0.99%; in assay [10] it was 1.96%; in assay [11], 0.72%; in assay [12], 0.42%. Besides, the inhibition was -0.94% in assay [13]; 0.67% in [14]; 3.3% in assay [15]; 1.43% in [16]; 1.91% in [17]; -2.63% in assay [18]. The inhibition in assay [19] turned out to be 7.03%; in assay [20], 2.34%.
With `FC(F)(F)CNc1nccc(-c2cnn3ncccc23)n1`, the inhibition is 2.69% in [1]; -4.16% in assay [2]; -0.66% in assay [3]; 6.27% in assay [4]; 5.78% in assay [5]; 3.94% in [6]. The inhibition in assay [7] was 6.08%; in [8], 2.13%; in [9] it was 2.49%; in [10], 1.83%; in assay [11], 4.71%; in assay [12], -3.11%. Besides, the inhibition in assay [13] was -3.13%; in assay [14], 2.55%; in assay [15], 3.51%; in assay [16], 0.99%; in assay [17], 2.05%; in assay [18] it was 2.04%. Further, the inhibition in assay [19] was 5.22%; in assay [20] it was -2.3%.
Turning to `COc1ccc(Nc2ncc(-c3ccccc3)o2)cc1OC`, the inhibition is 1.29% in [1]; -1.82% in assay [2]; -2.17% in assay [3]; 4.31% in assay [4]; 5.01% in assay [5]; 1.96% in [6]. Besides, the inhibition in assay [7] is 4.99%; in assay [8], 0.77%; in [9], 2.02%; in assay [10], 4.1%; in assay [11], 1.14%; in assay [12], -1.72%. In addition, the inhibition in assay [13] is -3.33%; in [14], -2.31%; in assay [15], 0.95%; in assay [16], 0.94%; in assay [17], 4.48%; in assay [18], 2.22%. The figures for the inhibition in [19] and in assay [20] were 4.24% and -0.27%, respectively.
`Cc1ccc(-c2cc3c(NC(=O)C4CC4)ncnc3o2)cc1`: the inhibition worked out at 1.29% in [1]; 0.82% in assay [2]; 0.53% in assay [3]; 3.56% in assay [4]; 6.38% in assay [5]; 1.17% in assay [6]. Moreover, the inhibition is 7.45% in assay [7]; 5.13% in [8]; 4.2% in [9]; 1.34% in assay [10]; 2.7% in [11]; -2.33% in [12]. The inhibition in assay [13] is -1.12%; in assay [14], 1.23%; in assay [15] it was 2.63%; in assay [16], 2.48%; in assay [17] it was 3.33%; in assay [18] it was -4.86%. The inhibition in [19] is -6.67%; in [20] it was 3.8%.
As to `CS(=O)(=O)Nc1ccc(-c2ccc3c(NC(=O)C4CC4)n[nH]c3c2)cc1`, the inhibition in assay [1] is 3.17%; in assay [2] it was 1.14%; in assay [3] it was -1.76%; in [4], 2.35%; in assay [5], 7.21%; in assay [6], 1.53%. The inhibition in [7] is 0.3%; in [8], 3.39%; in [9], 4.07%; in [10], 1.3%; in [11] it was 2.05%; in assay [12], -1.28%. Further, the inhibition in [13] is -3.34%; in assay [14], 2.67%; in assay [15], 4.34%; in [16] it was 0.92%; in assay [17] it was 1.63%; in assay [18], -0.54%. Also, the results for the inhibition in assay [19] and in assay [20] were -0.98% and 2.34%, respectively.
Take `CS(=O)(=O)CCNCc1ccoc1-c1ccc2ncnc(Nc3ccc(OCc4ccccc4)cc3)c2c1`: the inhibition was 1.25% in [1]; -1.87% in assay [2]; -1.49% in [3]; 2.69% in assay [4]; 0.9% in assay [5]; 2.25% in [6]. The inhibition in assay [7] was 1.9%; in assay [8], 0.46%; in assay [9] it was -0.76%; in assay [10], 0.71%; in assay [11], 0.43%; in assay [12], -0.09%. The inhibition in assay [13] was -1.85%; in assay [14], 1.09%; in [15], 2.87%; in assay [16] it was 0.63%; in assay [17] it was 4.62%; in assay [18], 9.16%. The inhibition was -0.68% in assay [19] and 0.65% in assay [20].

The term inhibition denotes the change of the read-out against control, counted positive when it falls.
